Experimental data as given in PubChem BioAssay AID485284 (NMMLSC, 2010).
Measured potencies and affinities stand elsewhere.

test: loss of vesicle association with mouse CD8+ T cells – mouse 2C CD8+ T cells, flow cytometry, dose response (AID 485284); details: 2C mouse CD8+ T cell-exosome binding; at 45 µM (top of the series);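 also: drosophila derived vesicles carrying Ld MHC with QL9 peptide plus B7-1 and ICAM-1; vesicle binding seen as anti-B7-1 PE fluorescence on CD8 gated cells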

Row | SMILES | binding remaining, % of control [%]
1 | CC(C)(C)NC(=O)COc1ccc(CNCc2ccccn2)cc1 | 120
2 | Cn1c(CNC(=O)CNC(=O)c2ccc(F)cc2)cc(=O)n(C)c1=O | 99.6
3 | CCCCN1C(=O)NC(NC(=O)C2CC2)(C(F)(F)F)C1=O (stereo not drawn) | 136
4 | COc1ccc(C(=O)NNC(=O)CSc2nnnn2C)cc1 | 181
5 | O=C(Nc1ncc([N+](=O)[O-])s1)c1cccs1 | 56.8
6 | Cc1ccsc1C(=O)OCC(=O)N1CCN(c2ccccc2)CC1 | 129
7 | CCCCN(C(=O)C1CCC1)c1c(N)n(CC(C)C)c(=O)[nH]c1=O | 53.6
8 | Cc1ccccc1CS(=O)(=O)CCC(=O)N1CCN(c2ccc(N3CCOCC3)nn2)CC1 | 40.8
9 | Cc1ncc([N+](=O)[O-])n1Cc1cccc(F)c1 | 40.3
10 | CCOC(=O)c1cnc(=O)[nH]c1C | 189
11 | O=C(NNS(=O)(=O)c1ccc2ccccc2c1)c1cccs1 | 42.6
12 | Cc1cccc(N(C(=O)c2snc(C(N)=O)c2N)C(C(=O)NCC2CCCO2)c2ccc(N(C)C)cc2)c1C (stereo not drawn) | 22.8
13 | Cc1ccc(S(=O)(=O)c2c(N)n(NC(=O)c3ccccc3C)c3nc4ccccc4nc23)cc1 | 100
14 | CCCCCCCCn1c2c(c(=N)c3c1CCC3)CCCC2 | 36.6
15 | Cc1ccccc1C(=O)N1CCC(C(=O)Nc2ccc(C)c(S(=O)(=O)N3CCCCC3)c2)CC1 | 134
16 | COc1cccc(NC(=O)Nc2ccc3nc(C)c(C)nc3c2)c1 | 129
17 | O=C(NC(=S)NCc1ccco1)c1ccc(Br)cc1 | 136

Row | SMILES | binding remaining, % of control [%]
18 | COc1ccc([C@H]2CC(=O)C=C(c3cccc(Cl)c3)C2)cc1 | 141
19 | CCOC(=O)CSc1nc(COc2ccccc2)nc2ccccc12 | 99.6
20 | NC(=O)NC(=O)COC(=O)CN1C(=O)C2CCCCC2C1=O (stereo not drawn) | 164
21 | Cc1nc2sc(C(c3ccccc3)N3CCN(c4ccccc4F)CC3)c(O)n2n1 (stereo not drawn) | 163
22 | CCOc1ccc(CCNC(=O)CCS(=O)(=O)c2ccc(C)cc2)cc1OCC | 94
23 | O=C(NC1CCCCCC1)C1CCN(S(=O)(=O)c2ccccc2)CC1 | 137
24 | Cc1ccc(Cn2c([N+](=O)[O-])cnc2C)cc1 | 35
25 | Cc1ccc(NC(=O)CN2C(=O)N/C(=C/c3ccc(C)s3)C2=O)cc1 | 46
26 | COc1ccc(NS(=O)(=O)c2cc(NC(=O)C3CC3)ccc2N2CCCCC2)cc1 | 49.3
27 | Cc1ccc(C)c(-n2c3nc(=O)[nH]c(=O)c-3cc3cc([N+](=O)[O-])ccc32)c1 | 133
28 | O=C(/C=C/c1ccccc1Cl)NCCc1ccccc1 | 116
29 | COc1ccc(CNC(=O)c2cccnc2SC)cc1OC | 132
30 | Cc1c(Cl)cccc1NC(=O)c1cc(C2CC2)on1 | 86
31 | O=C(COC(=O)c1ccc(S(=O)(=O)N2CCOCC2)cc1)Nc1ccccc1OC(F)F | 20.5
32 | COc1ccc(-c2cc(=O)c3cc(O)ccc3o2)cc1 | 110
33 | Cc1ccc(C(C)n2cc(C(=O)NCCN3CCN(C)CC3)nn2)cc1 (stereo not drawn) | 144
